# Paper PMC11062922 (Nature Chemical Biology, 2023)
# Read-outs that look alike come from different tables or passages of the source.
# Tests used:
# Details in all cases: read-out: apparent Kd, n = 1
# ERN1 = test system: ERN1
# GAK = test system: GAK
# IKBKE = test system: IKBKE
# [1] = compound concentrations:100 nM and 1000 nM (sheet 'Lestaurtinib' of Supplementary Table 1),run:Lestaurtinib_02766_R1,Plate:MR027
# [2] = compound concentrations:100 nM and 1000 nM (sheet 'Lestaurtinib' of Supplementary Table 1),run:Lestaurtinib_02766_R2,Plate:MR027
# [3] = compound concentrations:100 nM and 1000 nM (sheet 'Lestaurtinib' of Supplementary Table 1),run:Lestaurtinib_02766_R3,Plate:MR027
# [4] = compound concentrations:100 nM and 1000 nM (sheet 'Lestaurtinib' of Supplementary Table 1),run:Lestaurtinib_02768_R1,Plate:MR028
# [5] = compound concentrations:100 nM and 1000 nM (sheet 'Lestaurtinib' of Supplementary Table 1),run:Lestaurtinib_02768_R2,Plate:MR028
# [6] = compound concentrations:100 nM and 1000 nM (sheet 'Lestaurtinib' of Supplementary Table 1),run:Lestaurtinib_02802_R1,Plate:MR029
# [7] = compound concentrations:100 nM and 1000 nM (sheet 'Lestaurtinib' of Supplementary Table 1),run:Lestaurtinib_02896_R3,Plate:MR030
# [8] = compound concentrations:100 nM and 1000 nM (sheet 'Lestaurtinib' of Supplementary Table 1),run:Lestaurtinib_03172_R2,Plate:MR031
# [9] = compound concentrations:100 nM and 1000 nM (sheet 'Lestaurtinib' of Supplementary Table 1),run:Lestaurtinib_03172_R3,Plate:MR031
# [10] = compound concentrations:100 nM and 1000 nM (sheet 'Lestaurtinib' of Supplementary Table 1),run:Lestaurtinib_02339_R1,Plate:MR001
# [11] = compound concentrations:100 nM and 1000 nM (sheet 'Lestaurtinib' of Supplementary Table 1),run:Lestaurtinib_02339_R2,Plate:MR001
substance,measurement,setting,value
Lestaurtinib,potency estimated from few doses,"ERN1; compound concentrations:100 nM and 1000 nM (sheet 'Lestaurtinib' of Supplementary Table 1),run:Lestaurtinib_02765_R2,Plate:MR026",84.8 nM
same,potency estimated from few doses,"ERN1; compound concentrations:100 nM and 1000 nM (sheet 'Lestaurtinib' of Supplementary Table 1),run:Lestaurtinib_02765_R3,Plate:MR026",113 nM
same,potency estimated from few doses,ERN1; [1],29.6 nM
same,potency estimated from few doses,ERN1; [2],54.9 nM
same,potency estimated from few doses,ERN1; [3],73.5 nM
same,potency estimated from few doses,ERN1; [4],51.4 nM
same,potency estimated from few doses,ERN1; [5],55.4 nM
same,potency estimated from few doses,"ERN1; compound concentrations:100 nM and 1000 nM (sheet 'Lestaurtinib' of Supplementary Table 1),run:Lestaurtinib_02795_R2,Plate:MR022",59.6 nM
same,potency estimated from few doses,ERN1; [6],60.8 nM
same,potency estimated from few doses,"ERN1; compound concentrations:100 nM and 1000 nM (sheet 'Lestaurtinib' of Supplementary Table 1),run:Lestaurtinib_02802_R3,Plate:MR029",176 nM
same,potency estimated from few doses,ERN1; [7],48.9 nM
same,potency estimated from few doses,ERN1; [8],68.4 nM
same,potency estimated from few doses,ERN1; [9],71.8 nM
same,potency estimated from few doses,GAK; [10],681 nM
same,potency estimated from few doses,GAK; [11],515 nM
same,potency estimated from few doses,"GAK; compound concentrations:100 nM and 1000 nM (sheet 'Lestaurtinib' of Supplementary Table 1),run:Lestaurtinib_02339_R3,Plate:MR001",744 nM
same,potency estimated from few doses,"GAK; compound concentrations:100 nM and 1000 nM (sheet 'Lestaurtinib' of Supplementary Table 1),run:Lestaurtinib_02364_R2,Plate:MR002",838 nM
same,potency estimated from few doses,"GAK; compound concentrations:100 nM and 1000 nM (sheet 'Lestaurtinib' of Supplementary Table 1),run:Lestaurtinib_02364_R3,Plate:MR002",670 nM
same,potency estimated from few doses,"GAK; compound concentrations:100 nM and 1000 nM (sheet 'Lestaurtinib' of Supplementary Table 1),run:Lestaurtinib_02367_R1,Plate:MR003",703 nM
same,potency estimated from few doses,"GAK; compound concentrations:100 nM and 1000 nM (sheet 'Lestaurtinib' of Supplementary Table 1),run:Lestaurtinib_02367_R2,Plate:MR003",797 nM
same,potency estimated from few doses,"GAK; compound concentrations:100 nM and 1000 nM (sheet 'Lestaurtinib' of Supplementary Table 1),run:Lestaurtinib_02367_R3,Plate:MR003",731 nM
same,potency estimated from few doses,"GAK; compound concentrations:100 nM and 1000 nM (sheet 'Lestaurtinib' of Supplementary Table 1),run:Lestaurtinib_02381_R2,Plate:MR004",635 nM
same,potency estimated from few doses,"GAK; compound concentrations:100 nM and 1000 nM (sheet 'Lestaurtinib' of Supplementary Table 1),run:Lestaurtinib_02407_R1,Plate:MR005",718 nM
same,potency estimated from few doses,"GAK; compound concentrations:100 nM and 1000 nM (sheet 'Lestaurtinib' of Supplementary Table 1),run:Lestaurtinib_02407_R2,Plate:MR005",809 nM
same,potency estimated from few doses,"GAK; compound concentrations:100 nM and 1000 nM (sheet 'Lestaurtinib' of Supplementary Table 1),run:Lestaurtinib_02407_R3,Plate:MR005",702 nM
same,potency estimated from few doses,"GAK; compound concentrations:100 nM and 1000 nM (sheet 'Lestaurtinib' of Supplementary Table 1),run:Lestaurtinib_02422_R1,Plate:MR006",425 nM
same,potency estimated from few doses,"GAK; compound concentrations:100 nM and 1000 nM (sheet 'Lestaurtinib' of Supplementary Table 1),run:Lestaurtinib_02422_R2,Plate:MR006",9.54 nM
same,potency estimated from few doses,"GAK; compound concentrations:100 nM and 1000 nM (sheet 'Lestaurtinib' of Supplementary Table 1),run:Lestaurtinib_02422_R3,Plate:MR006",725 nM
same,potency estimated from few doses,"GAK; compound concentrations:100 nM and 1000 nM (sheet 'Lestaurtinib' of Supplementary Table 1),run:Lestaurtinib_02437_R1,Plate:MR007",654 nM
same,potency estimated from few doses,"GAK; compound concentrations:100 nM and 1000 nM (sheet 'Lestaurtinib' of Supplementary Table 1),run:Lestaurtinib_02437_R2,Plate:MR007",698 nM
same,potency estimated from few doses,"GAK; compound concentrations:100 nM and 1000 nM (sheet 'Lestaurtinib' of Supplementary Table 1),run:Lestaurtinib_02437_R3,Plate:MR007",58.5 nM
same,potency estimated from few doses,"GAK; compound concentrations:100 nM and 1000 nM (sheet 'Lestaurtinib' of Supplementary Table 1),run:Lestaurtinib_02438_R1,Plate:MR008",700 nM
same,potency estimated from few doses,"GAK; compound concentrations:100 nM and 1000 nM (sheet 'Lestaurtinib' of Supplementary Table 1),run:Lestaurtinib_02438_R2,Plate:MR008",667 nM
same,potency estimated from few doses,"GAK; compound concentrations:100 nM and 1000 nM (sheet 'Lestaurtinib' of Supplementary Table 1),run:Lestaurtinib_02438_R3,Plate:MR008",750 nM
same,potency estimated from few doses,"GAK; compound concentrations:100 nM and 1000 nM (sheet 'Lestaurtinib' of Supplementary Table 1),run:Lestaurtinib_02473_R3,Plate:MR010",59.2 nM
same,potency estimated from few doses,"GAK; compound concentrations:100 nM and 1000 nM (sheet 'Lestaurtinib' of Supplementary Table 1),run:Lestaurtinib_02482_R1,Plate:MR011",870 nM
same,potency estimated from few doses,"GAK; compound concentrations:100 nM and 1000 nM (sheet 'Lestaurtinib' of Supplementary Table 1),run:Lestaurtinib_02482_R2,Plate:MR011",804 nM
same,potency estimated from few doses,"GAK; compound concentrations:100 nM and 1000 nM (sheet 'Lestaurtinib' of Supplementary Table 1),run:Lestaurtinib_02482_R3,Plate:MR011",707 nM
same,potency estimated from few doses,"GAK; compound concentrations:100 nM and 1000 nM (sheet 'Lestaurtinib' of Supplementary Table 1),run:Lestaurtinib_02487_R2,Plate:MR012",783 nM
same,potency estimated from few doses,"GAK; compound concentrations:100 nM and 1000 nM (sheet 'Lestaurtinib' of Supplementary Table 1),run:Lestaurtinib_02496_R1,Plate:MR013",552 nM
same,potency estimated from few doses,"GAK; compound concentrations:100 nM and 1000 nM (sheet 'Lestaurtinib' of Supplementary Table 1),run:Lestaurtinib_02496_R2,Plate:MR013",507 nM
same,potency estimated from few doses,"GAK; compound concentrations:100 nM and 1000 nM (sheet 'Lestaurtinib' of Supplementary Table 1),run:Lestaurtinib_02496_R3,Plate:MR013",639 nM
same,potency estimated from few doses,"GAK; compound concentrations:100 nM and 1000 nM (sheet 'Lestaurtinib' of Supplementary Table 1),run:Lestaurtinib_02566_R1,Plate:MR014",580 nM
same,potency estimated from few doses,"GAK; compound concentrations:100 nM and 1000 nM (sheet 'Lestaurtinib' of Supplementary Table 1),run:Lestaurtinib_02566_R3,Plate:MR014",806 nM
same,potency estimated from few doses,"GAK; compound concentrations:100 nM and 1000 nM (sheet 'Lestaurtinib' of Supplementary Table 1),run:Lestaurtinib_02572_R1,Plate:MR015",486 nM
same,potency estimated from few doses,"GAK; compound concentrations:100 nM and 1000 nM (sheet 'Lestaurtinib' of Supplementary Table 1),run:Lestaurtinib_02572_R3,Plate:MR015",627 nM
same,potency estimated from few doses,"GAK; compound concentrations:100 nM and 1000 nM (sheet 'Lestaurtinib' of Supplementary Table 1),run:Lestaurtinib_02577_R1,Plate:MR016",484 nM
same,potency estimated from few doses,"GAK; compound concentrations:100 nM and 1000 nM (sheet 'Lestaurtinib' of Supplementary Table 1),run:Lestaurtinib_02577_R3,Plate:MR016",574 nM
same,potency estimated from few doses,"GAK; compound concentrations:100 nM and 1000 nM (sheet 'Lestaurtinib' of Supplementary Table 1),run:Lestaurtinib_02584_R1,Plate:MR017",641 nM
same,potency estimated from few doses,"GAK; compound concentrations:100 nM and 1000 nM (sheet 'Lestaurtinib' of Supplementary Table 1),run:Lestaurtinib_02584_R2,Plate:MR017",628 nM
same,potency estimated from few doses,"GAK; compound concentrations:100 nM and 1000 nM (sheet 'Lestaurtinib' of Supplementary Table 1),run:Lestaurtinib_02601_R1,Plate:MR018",786 nM
same,potency estimated from few doses,"GAK; compound concentrations:100 nM and 1000 nM (sheet 'Lestaurtinib' of Supplementary Table 1),run:Lestaurtinib_02601_R2,Plate:MR018",761 nM
same,potency estimated from few doses,"GAK; compound concentrations:100 nM and 1000 nM (sheet 'Lestaurtinib' of Supplementary Table 1),run:Lestaurtinib_02601_R3,Plate:MR018",56 nM
same,potency estimated from few doses,"GAK; compound concentrations:100 nM and 1000 nM (sheet 'Lestaurtinib' of Supplementary Table 1),run:Lestaurtinib_02606_R1,Plate:MR019",646 nM
same,potency estimated from few doses,"GAK; compound concentrations:100 nM and 1000 nM (sheet 'Lestaurtinib' of Supplementary Table 1),run:Lestaurtinib_02606_R2,Plate:MR019",729 nM
same,potency estimated from few doses,"GAK; compound concentrations:100 nM and 1000 nM (sheet 'Lestaurtinib' of Supplementary Table 1),run:Lestaurtinib_02624_R1,Plate:MR020",818 nM
same,potency estimated from few doses,"GAK; compound concentrations:100 nM and 1000 nM (sheet 'Lestaurtinib' of Supplementary Table 1),run:Lestaurtinib_02624_R2,Plate:MR020",627 nM
same,potency estimated from few doses,"GAK; compound concentrations:100 nM and 1000 nM (sheet 'Lestaurtinib' of Supplementary Table 1),run:Lestaurtinib_02624_R3,Plate:MR020",770 nM
same,potency estimated from few doses,"GAK; compound concentrations:100 nM and 1000 nM (sheet 'Lestaurtinib' of Supplementary Table 1),run:Lestaurtinib_02724_R1,Plate:MR021",577 nM
same,potency estimated from few doses,"GAK; compound concentrations:100 nM and 1000 nM (sheet 'Lestaurtinib' of Supplementary Table 1),run:Lestaurtinib_02724_R2,Plate:MR021",628 nM
same,potency estimated from few doses,"GAK; compound concentrations:100 nM and 1000 nM (sheet 'Lestaurtinib' of Supplementary Table 1),run:Lestaurtinib_02748_R1,Plate:MR024",455 nM
same,potency estimated from few doses,"GAK; compound concentrations:100 nM and 1000 nM (sheet 'Lestaurtinib' of Supplementary Table 1),run:Lestaurtinib_02748_R2,Plate:MR024",649 nM
same,potency estimated from few doses,"GAK; compound concentrations:100 nM and 1000 nM (sheet 'Lestaurtinib' of Supplementary Table 1),run:Lestaurtinib_02748_R3,Plate:MR024",731 nM
same,potency estimated from few doses,"GAK; compound concentrations:100 nM and 1000 nM (sheet 'Lestaurtinib' of Supplementary Table 1),run:Lestaurtinib_02752_R2,Plate:MR025",637 nM
same,potency estimated from few doses,"GAK; compound concentrations:100 nM and 1000 nM (sheet 'Lestaurtinib' of Supplementary Table 1),run:Lestaurtinib_02752_R3,Plate:MR025",696 nM
same,potency estimated from few doses,GAK; [1],591 nM
same,potency estimated from few doses,GAK; [2],36.2 nM
same,potency estimated from few doses,GAK; [3],762 nM
same,potency estimated from few doses,GAK; [4],728 nM
same,potency estimated from few doses,GAK; [5],752 nM
same,potency estimated from few doses,"GAK; compound concentrations:100 nM and 1000 nM (sheet 'Lestaurtinib' of Supplementary Table 1),run:Lestaurtinib_02795_R1,Plate:MR022",828 nM
same,potency estimated from few doses,GAK; [6],614 nM
same,potency estimated from few doses,"GAK; compound concentrations:100 nM and 1000 nM (sheet 'Lestaurtinib' of Supplementary Table 1),run:Lestaurtinib_02802_R2,Plate:MR029",635 nM
same,potency estimated from few doses,"GAK; compound concentrations:100 nM and 1000 nM (sheet 'Lestaurtinib' of Supplementary Table 1),run:Lestaurtinib_02896_R2,Plate:MR030",687 nM
same,potency estimated from few doses,GAK; [7],634 nM
same,potency estimated from few doses,"GAK; compound concentrations:100 nM and 1000 nM (sheet 'Lestaurtinib' of Supplementary Table 1),run:Lestaurtinib_03172_R1,Plate:MR031",665 nM
same,potency estimated from few doses,GAK; [8],786 nM
same,potency estimated from few doses,GAK; [9],687 nM
same,potency estimated from few doses,"GAK; compound concentrations:100 nM and 1000 nM (sheet 'Lestaurtinib' of Supplementary Table 1),run:Lestaurtinib_03252_R1,Plate:MR032",707 nM
same,potency estimated from few doses,"GAK; compound concentrations:100 nM and 1000 nM (sheet 'Lestaurtinib' of Supplementary Table 1),run:Lestaurtinib_03252_R2,Plate:MR032",29.5 nM
same,potency estimated from few doses,"GAK; compound concentrations:100 nM and 1000 nM (sheet 'Lestaurtinib' of Supplementary Table 1),run:Lestaurtinib_03260_R1,Plate:MR033",784 nM
same,potency estimated from few doses,"GAK; compound concentrations:100 nM and 1000 nM (sheet 'Lestaurtinib' of Supplementary Table 1),run:Lestaurtinib_03260_R2,Plate:MR033",821 nM
same,potency estimated from few doses,"GAK; compound concentrations:100 nM and 1000 nM (sheet 'Lestaurtinib' of Supplementary Table 1),run:Lestaurtinib_03260_R3,Plate:MR033",793 nM
same,potency estimated from few doses,IKBKE; [10],861 nM
same,potency estimated from few doses,IKBKE; [11],585 nM
